Hits are enriched below; roughly 1.6% of the tested compounds scored in any of these assays.
MLLE-PAM2 inh: blocks PAM2 peptide binding to the PABP1 MLLE domain | P11940 | hit rate 0.36% among 360,000 | GST-MLLE / FITC-PAM2 fluorescence polarization | AID 588489 | inhibition, % at 20 µM; in the data active means inhibition above about 35%, passing the limit was not always enough;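 further: plate controls were DMSO wells with GST-MLLE for no effect and wells lacking GST-MLLE protein for full effect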
eIF4H inh: inhibitors of RNA binding by human eIF4H. inhibition, % at 35 µM. eIF4H fluorescence polarization binding assay. hit rate 0.94% among 290,000;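 further: calls also rest on retests at 20 µM and on dose response follow-up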
PABP FP inh: blocks human PABP binding to poly(A) RNA. P11940. fluorescence polarization. calls only at 35 µM. hit rate 1% among 290,000;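 further: calls also rest on retests at 20 µM and on dose response follow-up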
PERK inhibitor: inhibitors of human PERK kinase. CHO PERK-DD fusion, SEAP luminescence translation reporter. hit rate 0.17% among 220,000. inhibition, % at 5.6 µM. Q9NZJ5;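 active means inhibition above the mean inhibition of all tested compounds plus 3 SD, set separately per screening campaign, cut at about 2.9% in these data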;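 further: PERK kinase domain activated by AP20187 dimerizer at 100 nM; 0% = DMSO with dimerizer and 100% = rapamycin at 8.4 µM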
eIF4E-4G inh: eIF4E/eIF4G interaction inhibition in translation initiation; inhibition, % at 21.7 µM; P63073+Q04637; TR-FRET eIF4E-eIF4GI(517-606) binding, 2 h; hit rate 0.37% among 220,000;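 active means inhibition above about 30%, limit read from the data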;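 further: 0% = full FRET control wells and 100% = background wells lacking eIF4GI fragment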
* hit, by the source's call. Unless noted, how the calls were made is not given here.

For COc1ccc(NC(=O)/C(C#N)=C\c2ccc(-c3cc(C(=O)O)ccc3C)o2)cc1 the results were MLLE-PAM2 inh 17.6, eIF4H inh 79.3* and PABP FP inh active.
Screening O=c1[nH]c2cc3c(cc2cc1CN(CCc1ccccc1)Cc1nnnn1C1CCCC1)OCCO3 returned eIF4H inh 96.9*, PABP FP inh active, PERK inhibitor -0.8 and eIF4E-4G inh 1.8.
`CCCCc1ccc(-c2csc(/C(C#N)=C/c3ccc(C)o3)n2)cc1` gave MLLE-PAM2 inh -58.4, eIF4H inh 26.0, PABP FP inh inactive, PERK inhibitor -0.3 and eIF4E-4G inh 9.3.
For O=C(OCc1ccccc1)N1CCC2CC1c1cc(/C=C/CCCSc3ncccn3)ccc12 (centres undefined) the results were MLLE-PAM2 inh 23.6.
CCOC(=O)CC(=O)CSc1nc(-c2cccnc2)ccc1C#N was read as MLLE-PAM2 inh 2.6, eIF4H inh 68.6*, PABP FP inh active, PERK inhibitor 2.0 and eIF4E-4G inh 2.0.
For O=C(NCC(=O)c1ccccc1)OCc1ccc([N+](=O)[O-])cc1 the results were MLLE-PAM2 inh -2.6, eIF4H inh 9.7 and PABP FP inh inactive.
For CC(C)CC1COC(=O)N1 (centres undefined) the results were MLLE-PAM2 inh -5.8, eIF4H inh -2.3 and PABP FP inh inactive.
CCCCc1ccc(-c2csc(/C(C#N)=C\c3ccco3)n2)cc1 was read as MLLE-PAM2 inh -61.7, eIF4H inh 55.2*, PABP FP inh inactive, PERK inhibitor 1.6 and eIF4E-4G inh 0.3.
O=C(CSc1nc2ccccc2n1CCc1ccccc1)c1ccc(O)c(O)c1 was read as MLLE-PAM2 inh -98.9, eIF4H inh 89.9*, PABP FP inh active, PERK inhibitor 1.3 and eIF4E-4G inh 62.5*.
CCN(CC)C(=O)c1ccc2c(=O)n(Cc3cccc(Br)c3)c(=S)[nH]c2c1 was read as eIF4H inh 10.5 and PABP FP inh inactive.
O=C(O)c1ccc(N/N=C/c2ccc(-c3cc(Cl)ccc3Cl)o2)cc1 was read as MLLE-PAM2 inh -10.1, eIF4H inh 59.2, PABP FP inh inactive, PERK inhibitor 0.1 and eIF4E-4G inh 6.3.
For COc1ccccc1CN1C[C@@H]2C[C@@H](c3ccc(C)c(C)c3)N3CCC[C@@]23C1=O the results were MLLE-PAM2 inh 4.1, eIF4H inh -15.6, PABP FP inh inactive, PERK inhibitor -0.3 and eIF4E-4G inh 2.0.
COc1ccc(OC)c(NC(=O)CSc2nc3ccccc3cc2Cc2ccccc2)c1 was read as MLLE-PAM2 inh 2.7, eIF4H inh -0.7, PABP FP inh inactive, PERK inhibitor 2.9* and eIF4E-4G inh -6.7.
Screening O=S(=O)(NC(=S)NC1CCCCC1)c1cccs1 returned MLLE-PAM2 inh 52.3*, eIF4H inh 2.5, PABP FP inh inactive, PERK inhibitor 1.0 and eIF4E-4G inh -3.5.
O=C(COC(=O)c1ccccc1S(=O)(=O)N1CCCCC1)NCC(F)(F)F was read as MLLE-PAM2 inh 14.6, eIF4H inh active, PABP FP inh active, PERK inhibitor 0.0 and eIF4E-4G inh -5.4.
For CC(Sc1nnc(-c2ccncc2)n1C)C(=O)NCC1CCCO1 (centres undefined) the results were MLLE-PAM2 inh -11.3.
Screening O=S1(=O)CCN(CCCCc2ccccc2)CC1 returned MLLE-PAM2 inh -7.7.
Screening Nc1cccnc1Sc1ccc(Cl)cc1 returned MLLE-PAM2 inh -3.5, eIF4H inh -3.4, PABP FP inh inactive, PERK inhibitor -0.6 and eIF4E-4G inh -3.5.
Screening O=C(C1=COCCO1)N(Cc1nnc(-c2ccccc2Cl)o1)C1CC1 returned MLLE-PAM2 inh -2.5.

Screening results from PubChem BioAssay.
